Records with an inconclusive call do not appear. Entries that show only a call come without a potency. The source made the active and inactive calls. Calls follow the shape of the dose curve; as a rule, active = well fitted cell-killing curve with a large enough effect; inconclusive = small, poorly fitted or top-dose-only effect; inactive = no such curve, though single readings can be large or run the other way.
Assay: Quantitative High-Throughput drug screen in 47 multiple myeloma cell lines against the NCATS MIPE library collection: JIM3_ECACC cell viability assay (AID 1918963; also: nearly all actives have a fitted effect of over 35% in size)
Conditions: JIM3 myeloma viability, CellTiter-Glo ATP, 48 h; series mostly up to 45.8 µM
Description: PI: Beverly A. Mock Ph.D.
Laboratory of Cancer Biology and Genetics,
Center for Cancer Research, National Cancer Institute,
National Institute of Health, Bethesda, Maryland
Drug resistance and disease progression are common in multiple myeloma (MM) patients, underscoring the need for new therapeutic combinations. […] We hypothesized that effective combinations would reduce MYC expression and enhance p16 activity. […] These preclinical data identify potentially useful drug combinations for evaluation in drug-resistant MM and reveal potential mechanisms of combined drug sensitivity.
Described herein is the primary MIPE qHTS used to cherrypick compounds. Validated compounds were then further tested for potential synergistic activiy.
[1] Peat TJ, Gaikwad SM, Dubois W, Gyabaah-Kessie N, Zhang S, Gorjifard S, Phyo Z, Andres M, Hughitt VK, Simpson RM, Miller MA, Girvin AT, Taylor A, Williams D, D'Antonio N, Zhang Y, Rajagopalan A, Flietner E, Wilson K, Zhang X, Shinn P, Klumpp-Thomas C, McKnight C, Itkin Z, Chen L, Kazandijian D, Zhang J, Michalowski AM, Simmons JK, Keats J, Thomas CJ, Mock BA. Drug combinations identified by high-throughput screening promote cell cycle transition and upregulate Smad pathways in myeloma. Cancer Lett. 2023 Aug 1;568:216284. doi: 10.1016/j.canlet.2023.216284. Epub 2023 Jun 24. PMID: 37356470; PMCID: PMC10408729.
SEQUENCE No. (e.g., 1, 2, 3, etc.); […] (e.g., Cells, Incubation, Reagent, etc.); VALUE and DESCRIPTION.
1; Cells; 5 uL; white, solid bottom 1536-well Greiner assay plate.
2; Compounds; 23 nL; Kalypsis pin tool (Wako USA) equipped with a 1536-well pin head to transfer to the assay plates.
3; Incubation; 48 hours; 37C incubation.
4; Reagent;5uL; CellTiter Glo (Promega).
5; Detector; 425V; Luminescence; Viewlux PerkinElmer.
NOTES (numbers refer to Sequence numbers above)
1. The cell-based screening methods employed in this study were like those previously published. Briefly, the corresponding myeloma cell lines were screened in 1,536-well plates with 500 cells, 5-uL per well for inhibition of cell viability (assessed by measuring ATP levels with CellTiterGlo).
2. NCATS MIPE 4.0 library of approved and investigational drugs were added using the Kalypsis pin tool. Wells treated with DMSO only for 100% viability and media only wells for 0% viability were used as controls.
3. The assay plates were covered and incubated for 48 hours in a 37C, 5% CO2 incubator with controlled humidity.
4. After 48 hours, CellTilter-GloTM luminescent substrate mix (Promega) reagent was added to the assay plate and plates we incubated for 5 min at room temperature.
5. Signal was measured as median relative luminescence units on a ViewLux (PerkinElmer) multiplate reader.
[1] Heske CM, Davis MI, Baumgart JT, Wilson K, Gormally MV, Chen L, Zhang X, Ceribelli M, Duveau DY, Guha R, Ferrer M, Arnaldez FI, Ji J, Tran HL, Zhang Y, Mendoza A, Helman LJ, Thomas CJ. Matrix Screen Identifies Synergistic Combination of PARP Inhibitors and Nicotinamide Phosphoribosyltransferase (NAMPT) Inhibitors in Ewing Sarcoma. Clin Cancer Res. 2017 Dec 1;23(23):7301-7311. doi: 10.1158/1078-0432.CCR-17-1121. Epub 2017 Sep 12. PMID: 28899971; PMCID: PMC6636827.
Potency is read from the fitted curve at half-maximal effect.

Structure (SMILES) | Potency
CN1C(=O)COc2c(C(=O)NC3CN4CCC3CC4)cc(Cl)cc21 (configuration not stated) | inactive
CN1C(=O)CCS(=O)(=O)C1c1ccc(Cl)cc1 (configuration not stated) | inactive
COc1cc(OC)c(OC)cc1C=O | inactive
C[C@]12CC[C@H]3[C@@H](CC[C@@]45O[C@H]4C(O)=C(C#N)C[C@]35C)[C@H]1CC[C@H]2O | inactive
C[C@](O)(CS(=O)(=O)c1ccc(F)cc1)C(=O)Nc1ccc(C#N)c(C(F)(F)F)c1 | 2.35 µM (active)
CC(C)C[C@H](CN)CC(=O)O | inactive
C[C@]12CC[C@@H]3c4ccc(OC(=O)N(CCCl)CCCl)cc4CC[C@H]3[C@@H]1CC[C@@H]2OP(=O)(O)O | inactive
O=C(O)CCCc1ccc(N(CCCl)CCCl)cc1 | inactive
CC(NC(C)(C)C)C(=O)c1cccc(Cl)c1 (configuration not stated) | inactive
C[C@]12CCC(=O)C=C1CC[C@@H]1[C@H]3CC[C@](C)(O)[C@@]3(C)CC[C@@H]12 | inactive
CCC1(c2ccc(N)cc2)CCC(=O)NC1=O (configuration not stated) | inactive
CC(C)c1cccc(C(C)C)c1O | inactive
